Where “and” joins values, the source holds several entries; their conditions need not be identical. Equal values may be shown once. Inconclusive results are not listed. Calls of active or inactive are those of the source. Unless noted, calls follow the shape of the dose curve; as a rule, active = well fitted curve in the direction sought with a large enough effect; inconclusive = small, poorly fitted or top-dose-only effect, or another doubt; inactive = no such curve, though single readings can be large; an effect the other way counts as inactive or inconclusive.
Key:
[1] = S16 Schwann cell PMP22 intronic element beta-lactamase assay (AID 624044; calls by dose curve;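 also: 0% = DMSO and -100% = potassium clavulanate positive control; nearly all actives have a fitted effect of over 15% in size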)
Procedure, shortened: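 Rat S16 Schwann cells with beta-Lac driven by a PMP22 intronic element, compound-treated 24 h at 37 °C. LiveBLAzer FRET B/G read: 460 nm normalized to potassium clavulanate vs DMSO; 535 nm FRET as viability; concentration-effect curves classified.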

[2] = qHTS assay for small molecule agonists of the antioxidant response element (ARE) signaling pathway (AID 651741; active = well fitted activation curve with a large enough effect in the signal ratio; the % refers to the signal ratio; also: potency is read from the fitted curve at half-maximal effect; as to activation: % of control where 0% means no effect)
Procedure, shortened: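 Compounds in DMSO are pinned onto HepG2 ARE-bla cells (2,000/well) that were preincubated 5 h; plates stay 16 h at 37 C, then beta-lactamase activity is detected with LiveBLAzer B/G substrate by fluorescence.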

[3] = qHTS assay for small molecule activators of the p53 signaling pathway (AID 651743; active = well fitted activation curve with a large enough effect in the signal ratio, not every such curve was filed as active; the % refers to the signal ratio; also: potency is read from the fitted curve at half-maximal effect; as to activation: series mostly up to about 92 µM; % of control where 0% means no effect); conditions: HCT-116 p53RE-bla, beta-lactamase FRET ratio, 16 h; activation: stronger effect = higher value
Procedure, shortened: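 Cell-based beta-lactamase reporter (p53 response elements, HCT-116 background). After a 5-hour preincubation, cells received compound for 16 hours at 37 C; substrate development ran 2 hours at room temperature.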

[4] = qHTS assay for small molecule activators of the nuclear factor-kappa B (NF-kB) signaling pathway (AID 651749; active = well fitted activation curve with a large enough effect in the signal ratio; the % refers to the signal ratio; also: series mostly up to about 77 µM; % of control where 0% means no effect); conditions: NF-kB-bla ME-180 cells, beta-lactamase FRET ratio, 16 h; stronger effect = higher value
Procedure, shortened: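 Screening used 2,000 ME-180 reporter cells per well exposed to pinned compound (23 nL) or DMSO; after 16 hr at 37C, beta-lactamase expression under NF-kB control was assessed through FRET.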

[5] = qHTS assay for small molecule disruptors of the mitochondrial membrane potential - 1 hr assay (AID 651754; calls by dose curve; also: % is scaled to controls: 0 for no effect and ±100 for the full control effect; nearly all actives have a fitted effect of over 35% in size)
Procedure, shortened: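 HepG2 cells, attached overnight, were exposed to compound for 1 hr at 37C, then stained 30 min with a potentiometric dye. Ratio of red aggregate (590nm) to green monomer (535nm) fluorescence reports membrane potential; collapse shifts signal toward green.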

[6] = qHTS assay for small molecule disruptors of the mitochondrial membrane potential - 5 hr assay (AID 651755; calls by dose curve; also: % is scaled to controls: 0 for no effect and ±100 for the full control effect; nearly all actives have a fitted effect of over 40% in size)
Procedure, shortened: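 HepG2 cells, attached overnight at 37C, were exposed to compound or DMSO for 5 hr at 37C, 5% CO2. Mito-MPS dye was then added for 30 min, and fluorescence read at 490/535 nm (monomers) and 540/590 nm (aggregates).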

[7] = qHTS assay for environmental chemicals that activate the Aryl hydrocarbon Receptor (AhR) signaling pathway (AID 651777); conditions: 1A2-DRE human hepatoma cells, luciferase, 24 h; activation: stronger effect = higher value; also: % of control where 0% means no effect; nearly all actives have a fitted effect of over 15% in size
Procedure, shortened: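 Following a 24 hr incubation with test chemicals at 37 C and 5% CO2, 1A2-DRE human hepatoma cells received One-Glo reagent; after 30 min at room temperature, luciferase output reflected CYP1A2 induction via AhR.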

[8] = molecular target: Peroxisome proliferator-activated receptor alpha (Homo sapiens) (UniProt Q07869); test: qHTS assay for small molecule agonists of the peroxisome proliferator-activated receptor alpha (PPARalpha) signaling pathway (AID 651778); conditions: PathHunter PPARalpha complementation, chemiluminescence, 6 h; stronger effect = higher value; also: % of control where 0% means no effect
Procedure, shortened: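 Cells plated at 2,000/well and held overnight at 37 C, 5% CO2, then compound added by pin tool for 6 hr; after PathHunter detection reagent and 60 min at room temperature, chemiluminescence from enzyme complementation was read.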

[9] = molecular target: Nuclear receptor ROR-gamma (Homo sapiens) (UniProt P51449); test: qHTS assay for small molecule antagonists of the retinoid-related orphan receptor gamma (ROR-gamma) signaling pathway (AID 651802); also: nearly all actives have a fitted effect of over 60% in size; also: potency is read from the fitted curve at half-maximal effect
Procedure, shortened: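 CHO cells with TET-inducible ROR-gamma and RORE-luciferase reporter, dosed then doxycycline-induced. After 16 h at 37C, One-Glo luminescence read; decreased signal indicates antagonism.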

[10] = qHTS assay for small molecule agonists of the antioxidant response element (ARE) signaling pathway measured by Nrf2-dependant transcriptional activity (AID 720636; active = well fitted curve in the direction sought with a large enough effect in the repeat runs; an effect the other way counts as inactive or inconclusive;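 also: HepG2 cells with an ARE-driven luciferase reporter; % of control where 0% means no effect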)
Procedure, shortened: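 ONE-Glo luminescence, read 30 min after reagent addition at room temperature, reflected ARE reporter activity in HepG2 cells that had been incubated with compound for 16 hr at 37 C in 1% dialyzed FBS.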

[11] = qHTS of Trypanosoma Brucei Inhibitors: LOPAC Validation (AID 624147); also: potency is read from the fitted curve at half-maximal effect
Procedure, shortened: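 Screened from lowest to highest concentration, compounds were pinned into TbPYK/substrate mixtures, and ADP (130 uM final) was added. Plates sat at room temperature for 45 min prior to Kinase-Glo Plus detection by luminescence.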

[12] = molecular target: Glucagon-like peptide 1 receptor (Homo sapiens) (UniProt P43220); test: qHTS of GLP-1 Receptor Agonists: LOPAC Validation (AID 624148);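 also: 0% is about no effect; higher luminescence signal means agonism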
Procedure, shortened: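 HEK293 cells stably co-expressing a cAMP-responsive luciferase reporter and a hypersensitive GLP-1R were plated 12 h at 37 °C and exposed to compounds for 4-6 hr at 37 °C, 5% CO2. Luminescence was read 12 min after adding detection reagent.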

[13] = qHTS of Nrf2 Activators: LOPAC Validation (AID 624149); also: 0% is about no effect
Procedure, shortened: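 AREc32_Fluc cells, 1000/well in OPTI-MEM with 5% FBS, grown overnight, then exposed to compounds for 24 hr at 37 deg C, 5% CO2. ARE-driven firefly luciferase read by Steady-Glo luminescence after 30 min at RT.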

[14] = HTS Assay for Allosteric Antagonists of the Human D2 Dopamine Receptor: Hit Validation in HTRF (AID 624455);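 also: stable D1 dopamine receptor cell line scored for blocking the D1 response; % is scaled to controls: 0 for no effect and ±100 for the full control effect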
Procedure, shortened: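 Hit validation in cells stably expressing the D1 dopamine receptor, run in HTRF format. Compounds were tested for their ability to inhibit the D1-mediated response.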

[15] = molecular target: Arylsulfatase A (Homo sapiens) (UniProt P15289); test: qHTS screen for enhancers of Arylsulfatase A (ASA1): LOPAC Validation Assay (AID 720538); also: potency is read from the fitted curve at half-maximal effect
Procedure, shortened: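 Read-out: fluorescence at Ex=525/Em=598 nm after 1N NaOH final stop. Patient fibroblasts carrying ASA-I179S had 48h compound exposure, then 14h room-temperature pNCS hydrolysis (0.5mM final) in lysis buffer. Signal increase = enhanced activity.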

[16] = qHTS for compounds that reverse cellular toxicity of Amyloid beta (A-beta) peptide in yeast: LOPAC Validation Assay (AID 720559);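 also: plate controls were DMSO for no effect and equimolar ferric chloride plus clioquinol rescue for full effect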
Procedure, shortened: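 OD600 growth readout after 48 hr at 30 C; A-beta-toxic yeast plus pinned compounds in medium. Normalization: DMSO = negative, equimolar FeCl3 + clioquinol = positive.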

[17] = qHTS for Activators of Parkin Expression: LOPAC Validation Assay (NLuc Reporter) (AID 720572;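 also: 0% = DMSO and 100% = positive control compound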)
Procedure, shortened: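 Neuronal line stably carrying a FLuc/NLuc coincidence reporter under the Parkin promoter, seeded 24 h, then dosed in 7-point series for 24 h at 37 C. NLuc luminescence read after FLuc; normalized to DMSO and positive control (100%).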

[18] = qHTS for Activators of Parkin Expression: LOPAC Validation Assay (FLuc Reporter) (AID 720573;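 also: 0% = DMSO and 100% = positive control compounds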)
Procedure, shortened: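 FLuc luminescence read-out from a neuronal line expressing a Parkin-promoter-driven coincidence reporter. Cells treated 24 h at 37 C, 5% CO2 with compounds at 7 concentrations; signal increase normalized to DMSO and positive control.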

[19] = molecular target: Glutaminase kidney isoform, mitochondrial (Homo sapiens) (UniProt O94925); test: qHTS for Inhibitors of Glutaminase (GLS): LOPAC Validation (AID 624146); also: nearly all actives have a fitted effect of over 60% in size; also: potency is read from the fitted curve at half-maximal effect
Procedure, shortened: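 Glutamate formation by hKGA was monitored fluorometrically using coupled glutamate oxidase, HRP and Amplex Red. Substrate was added as 1 mM L-glutamine solution; incubation was 30 min at RT after an initial read.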

[20] = qHTS assay to identify small molecules that stimulate interleukin-8 (IL-8) secretion (AID 651758; active = well fitted activation curve with a large enough effect in the signal ratio; the % refers to the signal ratio; also: 0% is about no effect)
Procedure, shortened: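 THP-1, 2000 cells/well; cpd 16 h, 37 C; add cryptate + XL665 anti-IL-8 Abs; RT 1-3 h; TR-FRET read.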

Arylsulfatase A (Homo sapiens), sequence (P15289 whole entry, looked up): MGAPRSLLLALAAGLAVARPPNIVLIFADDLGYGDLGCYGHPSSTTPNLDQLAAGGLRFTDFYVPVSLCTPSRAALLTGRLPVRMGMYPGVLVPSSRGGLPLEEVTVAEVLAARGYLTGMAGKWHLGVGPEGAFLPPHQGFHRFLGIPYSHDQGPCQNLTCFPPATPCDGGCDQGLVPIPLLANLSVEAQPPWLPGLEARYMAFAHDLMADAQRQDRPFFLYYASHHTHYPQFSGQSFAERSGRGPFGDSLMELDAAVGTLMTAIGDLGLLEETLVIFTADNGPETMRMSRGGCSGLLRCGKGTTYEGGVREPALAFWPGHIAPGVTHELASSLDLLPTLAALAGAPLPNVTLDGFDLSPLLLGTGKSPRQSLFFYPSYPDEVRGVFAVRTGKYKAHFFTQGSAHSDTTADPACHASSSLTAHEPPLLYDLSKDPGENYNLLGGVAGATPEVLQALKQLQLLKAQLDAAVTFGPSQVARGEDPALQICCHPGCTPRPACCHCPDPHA
Glutaminase kidney isoform, mitochondrial (Homo sapiens), sequence (O94925 whole entry, looked up, canonical isoform): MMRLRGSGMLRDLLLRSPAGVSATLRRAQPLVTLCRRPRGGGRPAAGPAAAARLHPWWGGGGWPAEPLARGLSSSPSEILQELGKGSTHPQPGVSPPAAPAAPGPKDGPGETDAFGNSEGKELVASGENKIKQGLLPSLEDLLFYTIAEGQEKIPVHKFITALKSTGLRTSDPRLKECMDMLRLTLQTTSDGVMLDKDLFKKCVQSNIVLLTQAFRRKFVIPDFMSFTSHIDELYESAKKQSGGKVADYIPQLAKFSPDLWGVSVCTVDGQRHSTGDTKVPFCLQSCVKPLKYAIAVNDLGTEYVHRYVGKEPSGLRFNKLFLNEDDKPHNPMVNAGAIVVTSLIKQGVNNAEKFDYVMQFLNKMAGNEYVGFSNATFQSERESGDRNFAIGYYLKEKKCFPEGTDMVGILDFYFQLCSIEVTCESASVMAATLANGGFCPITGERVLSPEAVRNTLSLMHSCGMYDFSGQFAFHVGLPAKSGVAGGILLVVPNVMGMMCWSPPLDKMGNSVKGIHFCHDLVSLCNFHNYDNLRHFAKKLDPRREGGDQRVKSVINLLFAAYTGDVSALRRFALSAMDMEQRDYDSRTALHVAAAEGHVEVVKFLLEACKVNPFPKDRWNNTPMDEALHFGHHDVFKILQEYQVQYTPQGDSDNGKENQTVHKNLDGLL
Peroxisome proliferator-activated receptor alpha (Homo sapiens), sequence (Q07869 whole entry, looked up): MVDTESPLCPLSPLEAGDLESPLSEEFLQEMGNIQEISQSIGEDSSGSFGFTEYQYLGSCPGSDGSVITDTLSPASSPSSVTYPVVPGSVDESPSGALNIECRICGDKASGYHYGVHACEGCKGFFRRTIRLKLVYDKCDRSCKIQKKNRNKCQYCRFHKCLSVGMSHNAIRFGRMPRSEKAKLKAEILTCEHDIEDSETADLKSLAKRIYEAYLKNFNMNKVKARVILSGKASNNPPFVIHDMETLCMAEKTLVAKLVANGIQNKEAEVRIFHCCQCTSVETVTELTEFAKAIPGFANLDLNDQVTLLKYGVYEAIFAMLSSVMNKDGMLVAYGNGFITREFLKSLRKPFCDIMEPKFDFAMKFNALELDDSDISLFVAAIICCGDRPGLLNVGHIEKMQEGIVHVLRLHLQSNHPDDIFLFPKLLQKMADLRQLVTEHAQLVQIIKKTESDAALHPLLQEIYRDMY
Glucagon-like peptide 1 receptor (Homo sapiens), sequence (P43220 whole entry, looked up): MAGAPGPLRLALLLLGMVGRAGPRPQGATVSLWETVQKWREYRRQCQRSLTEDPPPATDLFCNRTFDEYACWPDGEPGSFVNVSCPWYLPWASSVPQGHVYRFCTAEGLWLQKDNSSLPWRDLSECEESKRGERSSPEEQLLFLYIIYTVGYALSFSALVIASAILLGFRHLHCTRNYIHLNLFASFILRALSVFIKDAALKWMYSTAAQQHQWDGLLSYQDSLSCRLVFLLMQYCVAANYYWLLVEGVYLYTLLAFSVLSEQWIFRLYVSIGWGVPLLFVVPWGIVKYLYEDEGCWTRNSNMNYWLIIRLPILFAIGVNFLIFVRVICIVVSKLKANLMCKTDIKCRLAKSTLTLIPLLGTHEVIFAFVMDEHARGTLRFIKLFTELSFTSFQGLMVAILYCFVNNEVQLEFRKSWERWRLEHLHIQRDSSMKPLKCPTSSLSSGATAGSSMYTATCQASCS
Nuclear receptor ROR-gamma (Homo sapiens), sequence (P51449 whole entry, looked up): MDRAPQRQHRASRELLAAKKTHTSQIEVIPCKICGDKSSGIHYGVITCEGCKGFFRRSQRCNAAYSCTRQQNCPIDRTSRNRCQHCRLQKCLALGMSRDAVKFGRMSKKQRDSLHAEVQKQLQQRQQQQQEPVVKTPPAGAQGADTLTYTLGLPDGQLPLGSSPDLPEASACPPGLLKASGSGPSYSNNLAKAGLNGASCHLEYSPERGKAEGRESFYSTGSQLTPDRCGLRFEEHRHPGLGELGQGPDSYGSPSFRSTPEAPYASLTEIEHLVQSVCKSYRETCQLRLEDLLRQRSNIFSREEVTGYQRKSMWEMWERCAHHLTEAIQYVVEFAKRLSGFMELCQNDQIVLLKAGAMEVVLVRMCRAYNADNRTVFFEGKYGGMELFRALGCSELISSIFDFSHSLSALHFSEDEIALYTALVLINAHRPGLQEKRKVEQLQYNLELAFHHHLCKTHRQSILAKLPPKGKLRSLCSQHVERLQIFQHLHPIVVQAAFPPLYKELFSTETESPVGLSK

COC1=CC=C2[C@H]3Cc4ccc(OC)c5c4[C@@]2(CCN3C)[C@H]1O5
inactive: Potency [1]

CCCCCCCCOC(=O)c1ccccc1C(=O)OCCCCCCCC
inactive: Potency [1] | Potency [2] | activation [3] 1.9% and -2.06% | activation [4] -1.07% and -0.62% | Potency [5] | Potency [6] | activation [7] -0.0695% and 0.763% | max response [8] 0.808% and 0.946% | Potency [9] | Potency [10]

CCC(=O)O[C@@](Cc1ccccc1)(c1ccccc1)[C@@H](C)CN(C)C
inactive: Potency [1]

O=[N+]([O-])c1ccccc1
inactive: Potency [1] | Potency [2] | activation [3] 2.6% and -2.69% | activation [4] -0.285% and -0.296% | Potency [5] | Potency [6] | activation [7] -1.49% and 0.199% | max response [8] 0.135% and -4.33% | Potency [9] | Potency [10]

O=c1[nH]cc(N(CCCl)CCCl)c(=O)[nH]1
inactive: Potency [1]

[N-]=[N+]=CC(=O)OCC(N)C(=O)O (stereo unspecified)
inactive: Potency [1]

O=C1CC[C@@]2(O)C3Cc4ccc(O)c5c4C2(CCN3CC2CC2)[C@H]1O5 (stereo partly specified)
active: Potency [15] 0.426 µM
inactive: Potency [1] | Potency [11] | outcome [12] | Potency [13] | Potency [14] | outcome [16] | Potency [17] | outcome [18]

C[N+]1(C)C2CCC1CC(OC(=O)c1c[nH]c3ccccc13)C2 (stereo unspecified)
inactive: Potency [1] | Potency [19] | Potency [11] | outcome [12] | Potency [13] | Potency [14] | outcome [16] | Potency [17] | outcome [18]

C=CCN(C1=NCCN1)c1c(Cl)cccc1Cl
inactive: Potency [1] | Potency [19] | Potency [11] | outcome [12] | Potency [13] | Potency [14] | Potency [15] | outcome [16] | Potency [17] | outcome [18]

CCC(C)(S(=O)(=O)CC)S(=O)(=O)CC
inactive: Potency [1]

CCC1C(C)=NN=C(c2ccc(OC)c(OC)c2)c2cc(OC)c(OC)cc21 (stereo unspecified)
inactive: Potency [1]

N#CC1(N2CCCCC2)CCCCC1
inactive: Potency [1]

CCCCCl
inactive: Potency [1] | Potency [2] | activation [3] -4.24% | Potency [5] | Potency [6] | activation [7] -0.771% | max response [8] -3.81% | Potency [9] | Potency [10]

CC12NC(Cc3ccccc31)c1ccccc12 (stereo unspecified)
inactive: Potency [1] | Potency [19] | Potency [11] | outcome [12] | Potency [13] | Potency [14] | Potency [15]

O=C(O)C(Cl)(Cl)Cl
inactive: Potency [1] | Potency [2] | activation [3] 0.586% and -1.1% | Potency [5] | Potency [6] | Potency [20] | max response [8] 3.26% and -0.682% | Potency [9] | Potency [10]

O=C(OCCN1CCCCC1)C(O)(c1ccccc1)c1ccccc1
inactive: Potency [1]

Cc1sc2ccccc2c1CC1=NCCN1
inactive: Potency [1] | Potency [19] | Potency [11] | outcome [12] | Potency [13] | Potency [14] | Potency [15] | outcome [16] | Potency [17] | outcome [18]

C[C@]12CCC(=O)C[C@@H]1CC[C@@H]1[C@@H]2CC[C@]2(C)[C@@H](O)CC[C@@H]12
active: Potency [2] 24.3 µM | Potency [9] 26.6 µM
inactive: Potency [1] | activation [3] -3.4% and -1.57% | activation [4] 1.2% and 0.597% | activation [7] -0.925% and -0.613% | max response [8] -1.24% and 0.0043% | Potency [10]

[O]=[Cr](=[O])([OH])[O][Cr](=[O])(=[O])[OH]
inactive: Potency [1] | activation [4] 1.49% and -0.838% and 3.86% | Potency [5] | Potency [6] | Potency [20] | activation [7] 0.789% and 0.878% and -0.644% | max response [8] -2.4% and -2.51% and -6.59% | Potency [10]
active: Potency [2] 7.5 µM | Potency [3] 22.4 µM and 15.8 µM and 7.94 µM | Potency [9] 33.5 µM and 16.8 µM

CC1OC1P(=O)(O)O (stereo unspecified)
inactive: Potency [1] | Potency [19] | Potency [15]

CCC1(c2ccccc2)C(=O)NC(=O)NC1=O
inactive: Potency [1]

c1ccc2cc(CC3=NCCN3)ccc2c1
inactive: Potency [1] | Potency [19] | Potency [11] | outcome [12] | Potency [13] | Potency [14] | Potency [15] | outcome [16] | Potency [17] | outcome [18]

ClC1C(Cl)C(Cl)C(Cl)C(Cl)C1Cl (stereo unspecified)
inactive: Potency [1] | Potency [2] | activation [3] -1.74% [middle of 4 runs] | activation [4] -1.15% [middle of 4 runs] | activation [7] 1.78% [middle of 4 runs] | max response [8] 1.56% [middle of 4 runs] | Potency [10]

O=c1c2ccccc2[se]n1-c1ccccc1
inactive: Potency [1] | outcome [12] | Potency [14] | Potency [15] | outcome [16] | Potency [17] | outcome [18]
active: Potency [19] 2.82 µM | Potency [11] 19 µM

[O]=[Cd]
inactive: Potency [1] | Potency [2] | activation [3] 1.29% | activation [4] -0.74% | Potency [5] | Potency [6] | activation [7] 0.231% | max response [8] -1.92% | Potency [9] | Potency [10]

CCCC(C)(COC(N)=O)COC(=O)NC1CC1 (stereo unspecified)
inactive: Potency [1]

O=C1CCCCC1CN1CCCCC1 (stereo unspecified)
inactive: Potency [1]

CN1C2CCC1CC(OC(c1ccccc1)c1ccc(Cl)cc1)C2 (stereo unspecified)
inactive: Potency [1]

CNC(C)C(O)c1ccc(O)cc1 (stereo unspecified)
inactive: Potency [1]

S=C=S
inactive: Potency [1] | Potency [2] | activation [3] -0.789% | activation [4] -0.146% | Potency [5] | Potency [6] | Potency [20] | activation [7] 0.646% | max response [8] -4.15% | Potency [9] | Potency [10]

C=CCN=C=S
inactive: Potency [1] | Potency [2] | activation [3] -0.403% | activation [4] -1.41% | Potency [5] | Potency [6] | Potency [20] | activation [7] 0.264% | max response [8] -1.57% | Potency [9] | Potency [10]

— PubChem BioAssay (NCATS)
